Over roughly 68,000 sequences, “fluorescence intensity (a.u.)” has its median near 9,100; the highest 2% begin near 16,000. Many of the other results were omitted from the sample, so the highest values are more common in it than they were.

In the test the target is OsWRKY34 (Oryza sativa, UniProt Q0JBA9 1-250). In words: protein-binding microarray (RPBM); PBS, 2% BSA, 51.3 ng/ul salmon testes DNA, 50 uM zinc acetate, 200 nM TF, 25 C, 1 h; high values mean tight binding. Conditions: protein: recombinant; tags: N-terminal polyhistidine and DsRed monomer fusion (pET32a); label: CyDye5-dUTP incorporated in the synthesized complementary strand; 3' TTTTT single-stranded linker to array surface; dsDNA, one strand shown. The procedure, abridged: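 An Axon 4000B scanner gave the binding signal as per-feature fluorescence intensity in arbitrary units. This followed washing of a custom Agilent array that had been incubated for 1 h at 25 °C with 200 nM protein in PBS, 2% BSA, salmon testes DNA and 50 µM zinc acetate. The proteins were transcription factors fused at the N-terminus to polyhistidine and DsRed, expressed in E. coli BL21-CodonPlus and purified on Ni–NTA.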
OsWRKY34, sequence (Q0JBA9 entry or part of it): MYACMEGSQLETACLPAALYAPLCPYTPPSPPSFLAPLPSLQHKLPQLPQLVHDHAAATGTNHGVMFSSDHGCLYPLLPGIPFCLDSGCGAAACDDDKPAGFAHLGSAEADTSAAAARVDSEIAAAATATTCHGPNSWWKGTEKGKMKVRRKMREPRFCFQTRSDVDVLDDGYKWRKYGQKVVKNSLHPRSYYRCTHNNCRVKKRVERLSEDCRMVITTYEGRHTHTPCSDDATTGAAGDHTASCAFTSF
On to “TAATGGGATGGGTGAAAAGTTATTGTTTTTGGTAGGCCTTCGGAGTCACCTAGTGCAG”, for which the binding signal is 9640 fluorescence intensity (a.u.).
As for “TTTCTTGGTCTTTGGGTTAAATGTGGTTATGCCTTATATTCGGAGTCACCTAGTGCAG”, the figure is 8260 fluorescence intensity (a.u.); as for “TGTGGTGTGCTTGAGGTGCTTTTGAGTTTTAAATAGATTACGGAGTCACCTAGTGCAG”, 8520 fluorescence intensity (a.u.); as for “TTCTGAACCGTGTTAAAATGCTACAAAATTTTCCCTTTTTCGGAGTCACCTAGTGCAG”, 8570 fluorescence intensity (a.u.).
As for “TAGGTTTTTTTTTACTTTTTAACTTGGCTGATTTTATTGACGGAGTCACCTAGTGCAG”, the figure is 8760 fluorescence intensity (a.u.); as for “TTAGCACATGTTTGACCGTTCGTCTTATTCAAAATTTTTTCGGAGTCACCTAGTGCAG”, 12600 fluorescence intensity (a.u.); as for “CCTTTCCTAAGTCTCTGTTTTAACATCTCTATTGGGGCATCGGAGTCACCTAGTGCAG”, 8940 fluorescence intensity (a.u.).
The result for “GATCAAACGTTGGTTAAAAAGTCAACGGCGTCATACATTACGGAGTCACCTAGTGCAG” reads 10700 fluorescence intensity (a.u.); that for “GTAGCCGCTTCCTGCCTTCCTTCCCCTTGCTCTTGCATTTCGGAGTCACCTAGTGCAG”, 8340 fluorescence intensity (a.u.).
“GACTTTTTAGCACATTTTTGACCGTTCATCTTATTCAAAACGGAGTCACCTAGTGCAG”: the binding signal is 8780 fluorescence intensity (a.u.).
As for “TTTTTGGCTGGTCAAATTTGGCTAGTGTGGGGAGGGTTTTCGGAGTCACCTAGTGCAG”, the binding signal was 23600 fluorescence intensity (a.u.).
As for “TATTGCACCTTTTCTCTATTGTTTTGAATTCAGTGAAGATCGGAGTCACCTAGTGCAG”, the figure is 11600 fluorescence intensity (a.u.); as for “GGACTGCTCCACCATTTTTAGTCCCGGTTGGTAATACCAACGGAGTCACCTAGTGCAG”, 8570 fluorescence intensity (a.u.).
As for “TAGATAACGTCATTGACTTTTTCTCACATATTTGACCATTCGGAGTCACCTAGTGCAG”, the figure is 12400 fluorescence intensity (a.u.).
Regarding “GTGGGTATGGTTGACTTGACGGACGTACTACTCCATACTACGGAGTCACCTAGTGCAG”, the binding signal is 8190 fluorescence intensity (a.u.).
Take “GGGTGGGCGTGATGGAGTTGGGTCGGCCGGGGTGTCCGGTCGGAGTCACCTAGTGCAG”: the binding signal is 14500 fluorescence intensity (a.u.).
As for “GGTTAGAGATACATACATATTATACCTGATTCACCTCACTCGGAGTCACCTAGTGCAG”, the figure is 8060 fluorescence intensity (a.u.); as for “CGTCGTTGACTTTTTTAAACATATTTGACCGTTCGTCTTACGGAGTCACCTAGTGCAG”, 17100 fluorescence intensity (a.u.); as for “TCCTATGCCTGCAGCCTGTATCAAAAAATTTTCACAATGTCGGAGTCACCTAGTGCAG”, 8480 fluorescence intensity (a.u.).
As for “GTCCCTAAATATTTGACGCCGTTGACTTTTTTAAACATGTCGGAGTCACCTAGTGCAG”, the figure is 28500 fluorescence intensity (a.u.); as for “TATATACTCCCTCCATATTTTAATGTATGACGCCGTTGACCGGAGTCACCTAGTGCAG”, 9880 fluorescence intensity (a.u.); as for “ACTGCTAATTCGTCTATTTTGTACCACTTTCTCTATTTTTCGGAGTCACCTAGTGCAG”, 16500 fluorescence intensity (a.u.).
The result for “GCCAATTTTTTCTCCTCACATCTATTTTACCCTATTATTCCGGAGTCACCTAGTGCAG” reads 8390 fluorescence intensity (a.u.).
Consider “AGATTTTTTTGAACTTTCTGTCTGGGTCGGCTGTTTGTGTCGGAGTCACCTAGTGCAG”, for which the binding signal is 10500 fluorescence intensity (a.u.).
As for “TTCATATCTGCTTTTTCCTATATATGTGTGTGTGACTGCACGGAGTCACCTAGTGCAG”, the figure is 9710 fluorescence intensity (a.u.).
The result for “AACATTGATGAGAATTGAAATCATTTCGTTGCTCTAATCTCGGAGTCACCTAGTGCAG” reads 8340 fluorescence intensity (a.u.); that for “CTAGCTGAAGACTTGTGCATGCAGTTTACACCTTTTATCTCGGAGTCACCTAGTGCAG”, 9280 fluorescence intensity (a.u.).
As for “TAGCTCGTCTACTCCTAGCTCTCTCGTCCAATCCGGCCGGCGGAGTCACCTAGTGCAG”, the figure is 8680 fluorescence intensity (a.u.).
As to “CTACGTGAGCTCGTTGCTGTGTCTCCTCTCTCTGCATCGCCGGAGTCACCTAGTGCAG”, the binding signal was 9690 fluorescence intensity (a.u.).
In the case of “CTCACAGTAAGCTTGTCCAACAGATCCATTCCTAACCTACCGGAGTCACCTAGTGCAG”, the binding signal is 8140 ± 110 fluorescence intensity (a.u.).
The result for “TCCACTTCCAACATCTACTATCTTTTCTCACGCTTTTTCCCGGAGTCACCTAGTGCAG” reads 8630 fluorescence intensity (a.u.); that for “CTCCTCAGCTAGTTGCTTGTCCCACACCACATCTTTCTTTCGGAGTCACCTAGTGCAG”, 12900 fluorescence intensity (a.u.).
The result for “GTCCAGTGGACCAACCGGGTCACGGTCTCACGTGCCAAAGCGGAGTCACCTAGTGCAG” reads 8710 fluorescence intensity (a.u.).
The result for “AAAATCTGTCATCGTCGTATCATGCATGTCGAATGTTTTGCGGAGTCACCTAGTGCAG” reads 8380 fluorescence intensity (a.u.); that for “AGCTATTTTACATGTTATTTTTTCATTGTTATCGTACTAACGGAGTCACCTAGTGCAG”, 10500 fluorescence intensity (a.u.).
“CACCATCCCAAAATATTTGACGCCGTTGACTTTTTTAAAACGGAGTCACCTAGTGCAG”: the binding signal is 14000 fluorescence intensity (a.u.).
As for “TCCCTCCATCCCAAAATGTTATCTTTGACGTCGTTGACTTCGGAGTCACCTAGTGCAG”, the figure is 10900 fluorescence intensity (a.u.); as for “CATCCCAAAATATTTGACGTCGTTGACTTTTTTAAAAGTGCGGAGTCACCTAGTGCAG”, 18000 fluorescence intensity (a.u.).
The result for “GCGGAGGTGGTGTGGGTGGGTGAGTGAGTGAGGAGTGATGCGGAGTCACCTAGTGCAG” reads 17400 fluorescence intensity (a.u.); that for “GGGAGGGGCGGCCCAGCGGCAGCGGAGGGGAGGGAGGATGCGGAGTCACCTAGTGCAG”, 8640 fluorescence intensity (a.u.); that for “GAGAGTAAGGATCAGGAGGAGGTGGAGGAGGAGGAGGATGCGGAGTCACCTAGTGCAG”, 8300 fluorescence intensity (a.u.).
As for “AGGGTAAGAGGAGGAGGAGGAGGGGTAGGCGAGGGAGATGCGGAGTCACCTAGTGCAG”, the figure is 8490 fluorescence intensity (a.u.); as for “GGGTGTGTAAGGGTAGGTGGAGGGGTGGGTGATGCGAGATCGGAGTCACCTAGTGCAG”, 20400 fluorescence intensity (a.u.); as for “CGGCCCAGGTGGGAGAGGAGGGGAGGGGAGGGGAGGGATGCGGAGTCACCTAGTGCAG”, 19800 fluorescence intensity (a.u.).
Regarding “GGGTCAGAGGGTAGGTTATTGTTGGGTAGGTGTGGAATTGCGGAGTCACCTAGTGCAG”, the binding signal was 9800 fluorescence intensity (a.u.).
As for “AGGTGGAGGTGGGGAGGATGCGGGAGAGGGAGGTGATGATCGGAGTCACCTAGTGCAG”, the figure is 14000 fluorescence intensity (a.u.); as for “GTTGGAGTTGGAGGAGGTGGTGCCGTGGTGGGGATTGATGCGGAGTCACCTAGTGCAG”, 10500 fluorescence intensity (a.u.); as for “GGATGAGGAGGAGGGTGTGGAGGAGGAGGAGGAGGAGGTGCGGAGTCACCTAGTGCAG”, 11500 fluorescence intensity (a.u.).
Turning to “GGAGGTCAGGATTGTTGTGGTGGGGAATTGGAGGGAAATGCGGAGTCACCTAGTGCAG”, the binding signal is 19600 fluorescence intensity (a.u.).
As for “GTAGGAGGAGGAGGAGGAGGTGGTGGTGGTGGTGGTGATGCGGAGTCACCTAGTGCAG”, the figure is 15100 fluorescence intensity (a.u.).
As for “TTATAACATCTCTAGCTTCCTTTTCTAACCGTTTAACTTTCGGAGTCACCTAGTGCAG”, the figure is 8410 fluorescence intensity (a.u.).
As for “TTGGTTGTGTGTGTGCCGCCGCGAGCCCGTGACGGCGCCCCGGAGTCACCTAGTGCAG”, the figure is 9390 fluorescence intensity (a.u.); as for “AATTTTTATATTGTTGACCTGCAGATCCTTATGTTGGACTCGGAGTCACCTAGTGCAG”, 8260 fluorescence intensity (a.u.); as for “AACGTACCACTCCCGTGGGCCGGACCAACACTCCTTCCCACGGAGTCACCTAGTGCAG”, 9510 fluorescence intensity (a.u.).

The values above are taken from paper PMC7819943, “Rice protein-binding microarrays: a tool to detect cis-acting elements near promoter regions in rice”.
